Results as given in PubChem BioAssay (Tox21).
“And” between values parts separate entries of the source, which are not always exact repeats. Equal values may be shown once. Inconclusive results are not listed. A call without a number means that no potency is given here. Some structures have more than one record in an assay (separate samples or runs), and their calls can disagree. The source made the active and inactive calls. Unless noted, the call rests on the fitted dose curve; in most records, active means well fitted curve in the direction sought with a large enough effect in the repeat runs; inconclusive means weak or mixed curves; inactive means no such curve, though single readings can be large; an effect the other way counts as inactive or inconclusive.

Assays:
[1] = target: Acetylcholinesterase (Homo sapiens) (UniProt P22303); assay: Acetylcholinesterase (AChE) small molecule antagonists: enzyme-based qHTS assay (AID 1347397; calls by dose curve; further: nearly all actives have a fitted effect of over 55% in size; further: potency means the concentration at half of the fitted maximal effect); details: Potency: AChE enzyme activity inhibition; outcome: AChE enzyme activity inhibition
Sequence of Acetylcholinesterase (Homo sapiens) (P22303 whole entry, looked up): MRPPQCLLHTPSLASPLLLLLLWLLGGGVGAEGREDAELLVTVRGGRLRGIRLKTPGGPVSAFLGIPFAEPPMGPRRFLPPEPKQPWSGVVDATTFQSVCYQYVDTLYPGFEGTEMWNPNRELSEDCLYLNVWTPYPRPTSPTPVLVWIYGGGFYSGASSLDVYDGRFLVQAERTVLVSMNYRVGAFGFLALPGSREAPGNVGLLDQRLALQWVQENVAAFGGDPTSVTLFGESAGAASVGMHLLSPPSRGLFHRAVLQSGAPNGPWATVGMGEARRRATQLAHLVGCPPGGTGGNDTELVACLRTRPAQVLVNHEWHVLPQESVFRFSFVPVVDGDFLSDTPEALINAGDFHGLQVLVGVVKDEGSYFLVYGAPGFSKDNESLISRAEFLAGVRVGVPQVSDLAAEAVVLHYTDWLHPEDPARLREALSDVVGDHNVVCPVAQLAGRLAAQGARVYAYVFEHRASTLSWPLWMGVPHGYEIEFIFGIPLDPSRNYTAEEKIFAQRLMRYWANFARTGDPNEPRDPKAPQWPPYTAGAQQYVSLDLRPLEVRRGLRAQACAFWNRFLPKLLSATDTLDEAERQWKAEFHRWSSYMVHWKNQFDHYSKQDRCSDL
In short: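 Tox21 library chemicals are tested in qHTS format against recombinant human AChE. The enzyme, dispensed at 50 mU/mL, sits with compound for 30 min at room temperature. A DTNB–acetylthiocholine cocktail follows, and colour is read after 10 min.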

[2] = target: Acetylcholinesterase (Homo sapiens) (UniProt P22303); assay: Acetylcholinesterase (AChE) small molecule antagonists: fluorescence cell-based qHTS assay (AID 1347398; calls by dose curve; further: nearly all actives have a fitted effect of over 50% in size; further: potency means the concentration at half of the fitted maximal effect); details: Potency: AChE activity; outcome: AChE activity
In short: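 Cellular AChE inhibition: SH-SY5Y cells treated with test chemical for 30 min at 37 C, then acetylthiocholine hydrolysis followed over 40 min at room temperature via thiocholine-reactive Thiolite Green fluorescence (490/520 nm).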

[3] = target: Acetylcholinesterase (Homo sapiens) (UniProt P22303); assay: Acetylcholinesterase (AChE) small molecule antagonists: enzyme-based qHTS assay with human liver microsomes (AID 1347399; calls by dose curve; further: nearly all actives have a fitted effect of over 60% in size); details: Potency: qHTS inhibition; outcome: qHTS inhibition
In short: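 Recombinant human AChE (50 mU/mL in the enzyme mix) and human liver microsomes (0.25 mg/mL final) were preincubated with compound and NADPH (0.25 mg/mL final) for 30 min at 37 C. Acetylthiocholine/DTNB was then added; thiocholine was read colorimetrically after 10 min at room temperature.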

[4] = target: Cytochrome P450 2D6 (Homo sapiens) (UniProt P10635); assay: Cytochrome P450 Family 2 Subfamily D Member 6 (CYP2D6) small molecule antagonists: luciferase reporter qHTS assay (AID 1671196); further: nearly all actives have a fitted effect of over 50% in size; further: potency means the concentration at half of the fitted maximal effect
Sequence of Cytochrome P450 2D6 (Homo sapiens) (P10635 whole entry, looked up): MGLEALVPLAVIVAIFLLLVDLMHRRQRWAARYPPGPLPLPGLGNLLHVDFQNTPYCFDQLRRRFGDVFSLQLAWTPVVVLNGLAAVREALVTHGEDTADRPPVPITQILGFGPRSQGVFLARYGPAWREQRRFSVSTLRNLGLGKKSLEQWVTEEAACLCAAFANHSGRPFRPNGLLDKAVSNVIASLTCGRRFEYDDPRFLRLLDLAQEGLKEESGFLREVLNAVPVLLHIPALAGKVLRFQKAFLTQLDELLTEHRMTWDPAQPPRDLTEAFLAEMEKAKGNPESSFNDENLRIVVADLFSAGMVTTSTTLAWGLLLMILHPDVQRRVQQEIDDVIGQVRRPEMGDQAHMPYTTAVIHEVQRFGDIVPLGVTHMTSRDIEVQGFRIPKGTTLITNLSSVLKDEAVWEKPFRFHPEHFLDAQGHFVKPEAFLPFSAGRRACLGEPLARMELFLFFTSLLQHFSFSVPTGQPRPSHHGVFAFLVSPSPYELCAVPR
In short: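 Chemicals tested for interference with CYP2D6 activity; proluciferin substrate, NADPH regeneration, 1 h at room temperature, luminescent detection.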

[5] = target: Cytochrome P450 2C19 (Homo sapiens) (UniProt P33261); assay: Cytochrome P450 Family 2 Subfamily C Member 19 (CYP2C19) small molecule antagonists: luciferase reporter qHTS assay (AID 1671197); further: nearly all actives have a fitted effect of over 65% in size; further: potency means the concentration at half of the fitted maximal effect
Sequence of Cytochrome P450 2C19 (Homo sapiens) (P33261 whole entry, looked up): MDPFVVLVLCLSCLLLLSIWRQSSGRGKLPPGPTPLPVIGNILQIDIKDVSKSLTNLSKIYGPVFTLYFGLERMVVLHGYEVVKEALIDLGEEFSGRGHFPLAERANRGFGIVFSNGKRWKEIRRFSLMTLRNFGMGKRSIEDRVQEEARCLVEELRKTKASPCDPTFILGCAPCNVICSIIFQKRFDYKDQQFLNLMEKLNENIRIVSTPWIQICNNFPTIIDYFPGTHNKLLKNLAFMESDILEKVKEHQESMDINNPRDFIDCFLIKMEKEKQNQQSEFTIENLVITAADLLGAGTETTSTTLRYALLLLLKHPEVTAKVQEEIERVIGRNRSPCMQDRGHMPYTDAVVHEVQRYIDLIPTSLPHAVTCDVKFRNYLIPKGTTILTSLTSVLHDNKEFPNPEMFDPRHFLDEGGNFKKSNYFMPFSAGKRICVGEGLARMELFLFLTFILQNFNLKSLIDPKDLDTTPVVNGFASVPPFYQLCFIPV
In short: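 Relative luminescence units recorded 20 min after the detection reagent stopped a 1 h, 37C CYP2C19 reaction on proluciferin substrate, which was started by NADPH regeneration following 10 min room-temperature compound preincubation; ketoconazole positive control.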

[6] = target: Cytochrome P450 1A2 (Homo sapiens) (UniProt P05177); assay: Cytochrome P450 Family 1 Subfamily A Member 2 (CYP1A2) small molecule antagonists: luciferase reporter qHTS assay (AID 1671199); further: nearly all actives have a fitted effect of over 50% in size; further: potency means the concentration at half of the fitted maximal effect
Sequence of Cytochrome P450 1A2 (Homo sapiens) (P05177 whole entry, looked up): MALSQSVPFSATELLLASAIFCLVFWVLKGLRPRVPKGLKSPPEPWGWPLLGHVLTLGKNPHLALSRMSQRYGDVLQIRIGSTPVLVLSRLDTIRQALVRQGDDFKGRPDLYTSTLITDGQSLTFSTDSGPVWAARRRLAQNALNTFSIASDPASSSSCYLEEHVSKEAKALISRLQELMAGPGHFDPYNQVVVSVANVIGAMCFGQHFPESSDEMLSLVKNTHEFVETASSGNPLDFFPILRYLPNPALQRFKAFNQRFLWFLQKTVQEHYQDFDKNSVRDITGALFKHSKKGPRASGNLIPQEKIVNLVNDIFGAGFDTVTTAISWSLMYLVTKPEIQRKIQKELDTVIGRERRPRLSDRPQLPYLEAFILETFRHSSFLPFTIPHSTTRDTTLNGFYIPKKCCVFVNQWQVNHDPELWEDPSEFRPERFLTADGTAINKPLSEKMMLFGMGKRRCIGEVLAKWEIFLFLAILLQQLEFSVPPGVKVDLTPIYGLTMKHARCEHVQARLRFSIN
In short: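 Read-out is luminescence from luciferin detection reagent (20 min) proportional to CYP1A2 activity; compounds in DMSO preincubated 10 min with enzyme and proluciferin substrate, then NADPH regeneration solution, 1 h, room temperature.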

[7] = target: Voltage-gated inwardly rectifying potassium channel KCNH2 (Homo sapiens) (UniProt Q12809); assay: Human Ether-a-go-go-Related Gene (hERG) channel small molecule antagonists: fluorescence cell-based qHTS assay (AID 1671200); further: nearly all actives have a fitted effect of over 50% in size; further: potency means the concentration at half of the fitted maximal effect
Sequence of Voltage-gated inwardly rectifying potassium channel KCNH2 (Homo sapiens) (Q12809 whole entry, looked up): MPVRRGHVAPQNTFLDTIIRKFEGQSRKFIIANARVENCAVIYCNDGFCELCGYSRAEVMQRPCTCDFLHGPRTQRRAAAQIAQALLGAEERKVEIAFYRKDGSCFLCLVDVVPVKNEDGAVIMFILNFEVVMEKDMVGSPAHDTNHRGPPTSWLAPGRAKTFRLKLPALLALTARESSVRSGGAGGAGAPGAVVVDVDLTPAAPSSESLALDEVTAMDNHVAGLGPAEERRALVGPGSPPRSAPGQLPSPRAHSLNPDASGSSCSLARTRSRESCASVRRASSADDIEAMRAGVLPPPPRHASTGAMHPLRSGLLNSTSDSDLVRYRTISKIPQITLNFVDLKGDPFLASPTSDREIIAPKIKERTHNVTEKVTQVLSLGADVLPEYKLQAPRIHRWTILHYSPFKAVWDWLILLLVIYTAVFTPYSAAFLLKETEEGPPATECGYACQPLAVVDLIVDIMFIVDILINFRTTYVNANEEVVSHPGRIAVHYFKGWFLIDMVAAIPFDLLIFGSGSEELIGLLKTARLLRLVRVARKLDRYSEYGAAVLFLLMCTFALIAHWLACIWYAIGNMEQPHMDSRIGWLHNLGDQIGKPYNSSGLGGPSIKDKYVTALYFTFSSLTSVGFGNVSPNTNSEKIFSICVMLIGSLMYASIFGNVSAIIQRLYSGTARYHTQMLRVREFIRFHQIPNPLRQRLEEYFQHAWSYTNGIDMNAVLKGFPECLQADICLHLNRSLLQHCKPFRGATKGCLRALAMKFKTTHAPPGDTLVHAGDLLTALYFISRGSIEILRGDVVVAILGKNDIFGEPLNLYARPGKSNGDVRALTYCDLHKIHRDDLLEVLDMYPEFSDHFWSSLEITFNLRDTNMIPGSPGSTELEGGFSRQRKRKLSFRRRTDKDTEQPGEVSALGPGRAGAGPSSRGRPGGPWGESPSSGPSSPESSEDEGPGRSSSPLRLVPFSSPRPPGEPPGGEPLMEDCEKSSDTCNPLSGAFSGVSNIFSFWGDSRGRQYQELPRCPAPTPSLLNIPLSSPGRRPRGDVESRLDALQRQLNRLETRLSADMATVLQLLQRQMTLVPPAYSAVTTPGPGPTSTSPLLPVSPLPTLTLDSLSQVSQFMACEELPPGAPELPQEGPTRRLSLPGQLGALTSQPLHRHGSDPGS
In short: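 Kinetic two-minute fluorescence traces, sampled at 1 s, were collected following thallium stimulus of U2OS cells (1000 per well) that had been cultured overnight at 37 C and loaded with FluxOR II.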

[8] = target: Cytochrome P450 3A4 (Homo sapiens) (UniProt P08684); assay: Cytochrome P450 Family 3 Subfamily A Member 4 (CYP3A4) small molecule antagonists: luciferase reporter qHTS assay (AID 1671201); further: nearly all actives have a fitted effect of over 50% in size; further: potency means the concentration at half of the fitted maximal effect
Sequence of Cytochrome P450 3A4 (Homo sapiens) (P08684 whole entry, looked up): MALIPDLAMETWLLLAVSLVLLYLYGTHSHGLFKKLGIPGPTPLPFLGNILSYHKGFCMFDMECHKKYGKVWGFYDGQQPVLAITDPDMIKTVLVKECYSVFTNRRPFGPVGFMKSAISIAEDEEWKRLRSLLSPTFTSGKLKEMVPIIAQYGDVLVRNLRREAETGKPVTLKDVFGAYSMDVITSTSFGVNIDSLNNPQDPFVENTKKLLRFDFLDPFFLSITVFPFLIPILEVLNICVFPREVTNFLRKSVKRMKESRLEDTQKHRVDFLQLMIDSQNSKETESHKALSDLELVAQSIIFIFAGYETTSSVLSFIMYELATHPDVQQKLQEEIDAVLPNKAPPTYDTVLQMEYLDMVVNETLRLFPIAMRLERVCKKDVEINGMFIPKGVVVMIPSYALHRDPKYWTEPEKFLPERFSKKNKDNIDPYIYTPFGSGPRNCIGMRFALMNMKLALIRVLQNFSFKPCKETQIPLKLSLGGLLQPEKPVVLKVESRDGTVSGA
In short: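 Proluciferin-to-luciferin conversion by CYP3A4, NADPH-regenerated, 1 h RT; luminescence read as RLU. Ketoconazole as control.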

[9] = target: Cytochrome P450 2C9 (Homo sapiens) (UniProt P11712); assay: Cytochrome P450 Family 2 Subfamily C Member 9 (CYP2C9) small molecule antagonists: luciferase reporter qHTS assay (AID 1671198)
Sequence of Cytochrome P450 2C9 (Homo sapiens) (P11712 whole entry, looked up): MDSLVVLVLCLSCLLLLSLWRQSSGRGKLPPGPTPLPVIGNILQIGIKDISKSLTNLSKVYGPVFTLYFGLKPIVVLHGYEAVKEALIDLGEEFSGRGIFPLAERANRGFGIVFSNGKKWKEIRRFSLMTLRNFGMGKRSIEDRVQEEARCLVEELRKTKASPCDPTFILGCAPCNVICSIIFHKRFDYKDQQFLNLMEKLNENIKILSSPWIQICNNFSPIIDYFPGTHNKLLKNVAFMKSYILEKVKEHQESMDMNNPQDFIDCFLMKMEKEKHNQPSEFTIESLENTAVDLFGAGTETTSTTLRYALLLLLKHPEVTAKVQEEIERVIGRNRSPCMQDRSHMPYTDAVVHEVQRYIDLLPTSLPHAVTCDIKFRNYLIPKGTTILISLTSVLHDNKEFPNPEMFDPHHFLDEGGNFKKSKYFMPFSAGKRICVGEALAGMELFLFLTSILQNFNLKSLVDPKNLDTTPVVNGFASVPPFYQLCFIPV
In short: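 CYP2C9 activity was measured with a P450-Glo proluciferin substrate. Enzyme–substrate mix was held with compound for 10 min at room temperature, then NADPH regeneration solution was added for 1 h at 37C. Luciferin product was read as luminescence.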

| SMILES | Potency [1] | Potency [2] | Potency [3] | Potency [4] | Potency [5] | Potency [6] | Potency [7] | Potency [8] | Potency [9] |
| --- | --- | --- | --- | --- | --- | --- | --- | --- | --- |
| CCC(C)(C)c1ccc(O)c(C(C)(C)CC)c1 | inactive | inactive | inactive | 35.2 µM (active) and 31.7 µM (active) | 4.97 µM (active) and 1.78 µM (active) | 19.8 µM (active) and 31.7 µM (active) | inactive | 19.8 µM (active) and 25.2 µM (active) | – |
| C1CCNCC1 | inactive | inactive | inactive | inactive | inactive | 36.8 µM (active) | inactive | inactive | – |
| OCC1CO1 (stereo unspecified) | inactive | inactive | inactive | inactive | inactive | inactive | inactive | – | – |
| COC1=CC(=O)O[C@@H](/C=C/c2ccc3c(c2)OCO3)C1 | inactive | inactive | inactive | 34.1 µM (active) | 8.56 µM (active) | 3.41 µM (active) | inactive | 4.81 µM (active) | – |
| Cc1nnc(-c2ccccc2)c(=O)n1N | inactive | inactive | inactive | inactive | inactive | 35.6 µM (active) | inactive | inactive | – |
| CC(C)(C)CC(C)(C)c1ccc(O)cc1 | inactive | 31.7 µM (active) and inactive | inactive | 39.9 µM (active) and inactive | inactive | 37.3 µM (active) | 40 µM (active) | – | – |
| C=CCOCC1CO1 (stereo unspecified) | inactive | inactive | inactive | inactive | inactive | – | inactive | 30.9 µM (active) | inactive |
| CC(C)c1ccc(NC(=O)N(C)C)cc1 | inactive | inactive | inactive | inactive | 31.7 µM (active) | 15.9 µM (active) | inactive | inactive | – |
| CC(Oc1cccc(Cl)c1)C(=O)O (stereo unspecified) | inactive | inactive | inactive | inactive | inactive | inactive | inactive | inactive | – |
| CCCCCCCCCCCC[N+](C)(C)CCOc1ccccc1 | 63.3 µM (active) | 35.6 µM (active) | inactive | 3.56 µM (active) and 4.36 µM (active) | 56.4 µM (active) | 79.7 µM (active) and inactive | 776 nM (active) and 1.34 µM (active) | inactive | – |
| O=P(OCC(Br)CBr)(OCC(Br)CBr)OCC(Br)CBr (stereo unspecified) | inactive | inactive | inactive | 20.3 µM (active) and 26.8 µM (active) | 3.6 µM (active) and 4.25 µM (active) | 7.19 µM (active) and 9.52 µM (active) | 12.5 µM (active) and 18.5 µM (active) | – | – |
| CC(C)(C)OOC(C)(C)CCC(C)(C)OOC(C)(C)C | inactive | inactive | inactive | inactive | inactive | inactive | inactive | – | – |
| CCNC(=O)NC(=O)/C(C#N)=N/OC | inactive | inactive | inactive | inactive | inactive | – | inactive | inactive | – |
| ClCc1ccccc1Cl | inactive | inactive | inactive | inactive | inactive | – | inactive | inactive | – |
| NC(=S)c1c(Cl)cccc1Cl | inactive | inactive | inactive | inactive | inactive | 28.3 µM (active) | inactive | 28.3 µM (active) | – |
| O=C(Cc1ccccc1)OCCc1ccccc1 | inactive | inactive | inactive | inactive | 2.52 µM (active) | 10 µM (active) | inactive | inactive | – |
| O=C(N/N=C/c1ccc([N+](=O)[O-])o1)c1cc([N+](=O)[O-])cc([N+](=O)[O-])c1O | inactive | inactive | inactive | inactive | inactive | inactive | inactive | – | – |
| CCCC(C)(COC(N)=O)COC(=O)NC(C)C (stereo unspecified) | inactive | inactive | inactive | inactive | – | inactive | inactive | inactive | inactive |
| O=[N+]([O-])O[C@H]1CO[C@H]2[C@@H]1OC[C@H]2O[N+](=O)[O-] | inactive | inactive | inactive | inactive | inactive | inactive | inactive | – | – |
| C[C@H]1O[C@H](OC2[C@@H](O)[C@@H](O)C(O)[C@H](O)[C@H]2O)[C@@H](N)C[C@@H]1N=C(N)C(=O)O (stereo partly specified) | inactive | inactive | inactive | inactive | inactive | – | inactive | inactive | inactive |
| CCCCC(CC)COC(=O)c1c(Br)c(Br)c(Br)c(Br)c1C(=O)OCC(CC)CCCC (stereo unspecified) | inactive | inactive | inactive | inactive | – | inactive | inactive | – | inactive |
| CC(=O)OC(c1ccccc1)C(Cl)(Cl)Cl (stereo unspecified) | inactive | inactive | inactive | inactive | inactive | inactive | – | – | – |
| CN1C(=O)CN=C(c2ccccc2)c2cc([N+](=O)[O-])ccc21 | inactive | inactive | inactive | inactive | inactive | inactive | inactive | inactive | – |
| CCCCC1C(=O)NC(=O)N(C2CCCCC2)C1=O (stereo unspecified) | inactive | inactive | inactive | inactive | 27.5 µM (active) | inactive | inactive | inactive | – |
